Reference: PMC4336329 (PLoS ONE, 2015)
Out of some 310,000 compounds screened, about 14,000 (4.5%) showed an effect of 50% or more. The effect is printed as a negative number. Shown is part of a subset that was picked to be rich in strong results.

The molecules below were run against human ether-à-go-go-related gene (hERG) potassium channel (human, UniProt Q12809) (assay: primary screen, population patch clamp on CHO cells stably expressing hERG; higher = less effect of the substance).
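Also: peak tail current of the secondary pulse compared with the same well before compound.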

human ether-à-go-go-related gene (hERG) potassium channel, sequence (Q12809 whole entry, looked up): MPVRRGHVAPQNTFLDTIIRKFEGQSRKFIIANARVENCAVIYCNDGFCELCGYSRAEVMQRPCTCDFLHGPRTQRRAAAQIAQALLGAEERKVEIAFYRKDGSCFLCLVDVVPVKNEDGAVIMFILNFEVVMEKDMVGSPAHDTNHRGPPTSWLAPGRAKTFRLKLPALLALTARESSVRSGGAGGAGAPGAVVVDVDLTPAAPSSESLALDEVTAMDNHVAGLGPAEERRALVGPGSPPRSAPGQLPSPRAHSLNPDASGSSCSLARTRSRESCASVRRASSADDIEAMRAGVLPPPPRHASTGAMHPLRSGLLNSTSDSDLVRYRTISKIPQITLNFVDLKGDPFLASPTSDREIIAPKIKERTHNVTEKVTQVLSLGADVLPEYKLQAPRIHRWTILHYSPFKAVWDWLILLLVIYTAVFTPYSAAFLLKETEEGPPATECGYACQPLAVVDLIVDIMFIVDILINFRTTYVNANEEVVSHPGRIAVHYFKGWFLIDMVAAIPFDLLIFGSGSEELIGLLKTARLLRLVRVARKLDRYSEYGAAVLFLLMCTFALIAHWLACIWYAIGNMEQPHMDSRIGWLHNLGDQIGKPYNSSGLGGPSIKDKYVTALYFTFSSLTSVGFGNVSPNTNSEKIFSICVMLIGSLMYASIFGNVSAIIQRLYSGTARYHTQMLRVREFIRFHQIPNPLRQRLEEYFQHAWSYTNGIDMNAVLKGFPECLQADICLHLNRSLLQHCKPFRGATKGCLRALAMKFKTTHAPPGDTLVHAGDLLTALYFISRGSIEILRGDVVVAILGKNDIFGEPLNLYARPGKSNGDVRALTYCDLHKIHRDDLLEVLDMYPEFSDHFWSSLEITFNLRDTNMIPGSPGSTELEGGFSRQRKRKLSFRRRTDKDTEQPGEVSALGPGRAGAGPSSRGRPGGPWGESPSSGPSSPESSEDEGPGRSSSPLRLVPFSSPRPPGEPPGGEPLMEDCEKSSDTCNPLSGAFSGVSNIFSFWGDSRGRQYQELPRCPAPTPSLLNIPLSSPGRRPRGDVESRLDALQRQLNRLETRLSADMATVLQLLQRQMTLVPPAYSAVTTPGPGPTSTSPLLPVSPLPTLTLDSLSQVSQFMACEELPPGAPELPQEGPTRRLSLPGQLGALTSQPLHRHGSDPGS

Structure (SMILES)	hERG current change (%, negative = inhibition) at 10uM [%]
CN(C)c1ccc(N/C=C/C(=O)c2ccco2)cc1	4.67
Cc1ccc(NC(=O)CSCC(=O)N2CCN(C(=O)c3ccco3)CC2)cc1	-21.6
CCOc1cc(/C=N/NC(=O)c2ccc(N(C)S(=O)(=O)c3ccccc3)cc2)ccc1OC	-33
COc1ccc(NC(=O)CSCc2ccc([N+](=O)[O-])cc2)cc1OC	-17.5
CS(=O)(=O)Nc1cccc(C(=O)OCCCOc2ccc(F)cc2)c1	-54.5
CN(C)CCOC(c1ccc(Cl)cc1)c1ccccn1.O=C(O)/C=C/C(=O)O (stereo not shown)	-43
CCOC(=O)c1ccc(NC(=O)N2CCCCC2)cc1	3.33
Cc1ccc(S(=O)(=O)c2ncccc2[N+](=O)[O-])cc1	-64
COc1ccc2[nH]c3c(N4CCN(Cc5ccc6c(c5)OCO6)CC4)ncnc3c2c1	-18.8
CCc1ccc(N(C(=O)c2csnn2)C(C(=O)NC2CCCC2)c2cccnc2)cc1 (stereo not shown)	-24.9
CCC(CC)C(=O)N1CC(=O)Nc2ccc(F)cc2C1c1ccc(F)cc1 (stereo not shown)	-27.8
CC(=O)Nc1ccc(Oc2cc(NC(C)=O)cc([N+](=O)[O-])c2)cc1	6.36
CC(C)CCNC(=O)C(c1ccncc1)N(Cc1cccs1)C(=O)Cn1nnc(-c2ccc(F)cc2)n1 (stereo not shown)	-8.51
C=CCn1c(=O)c2c(nc3n2CCCN3CCc2ccccc2)n(C)c1=O	-19.8
O=C(NCc1ccco1)C12CN(Cc3ccccc3)CC1C(c1cccc([N+](=O)[O-])c1)=NO2 (stereo not shown)	-46.6
COc1ccc(N(CC(=O)Nc2ccccc2C(=O)N2CCCC2)S(=O)(=O)c2ccccc2)cc1	-51.8
CC(=O)c1ccc(N2CCN(C(=O)CCC(=O)Nc3ccc4nc(N5CCN(C)CC5)cc(C)c4c3)CC2)cc1	20.3
COC(CNC(=O)c1ccc(CS(=O)(=O)c2c(Cl)cccc2Cl)o1)OC	21.2
c1ccc2c(-c3nnc4n3CCCCC4)cc(-c3ccncc3)nc2c1	-48.7
Cc1csc(SCC(=O)Nc2sccc2C#N)n1	-0.612
O=C(NC(=S)Nc1ccc(CN2CCOCC2)cc1)c1ccc(-c2cccc(Cl)c2)o1	7.11
COc1ccc(C=C(c2nc3ccccc3s2)c2nc3ccccc3s2)cc1O	3.94
COCC1CCCN(Cc2cn(Cc3ccccc3)nc2-c2cc3ccccc3o2)C1 (stereo not shown)	-72.8

Structure (SMILES)	hERG current change (%, negative = inhibition) at 10uM [%]
CCOc1ccc(N(CC(=O)NC2CCCCC2)C(=O)CCC(=O)Nc2ccccn2)cc1	-23.3
COCCNC(=O)c1cc(-c2ccncc2)nc2ccc(S(=O)(=O)N3CCOCC3)cc12	-32.3
COc1ccccc1N1CCN(C(=O)CCc2ccccc2)CC1	-11.4
Cc1ccccc1C(=O)N1CCC(C(=O)NC(C)c2ccc(-n3ccnc3)cc2)CC1 (stereo not shown)	-23
COc1cc(CNCCc2ccc(F)cc2)ccc1OCc1ccc(Cl)nc1.Cl	-68.2
CCCCNC(=O)c1cccc(NC(=O)C(=O)c2ccccc2NC(C)=O)c1	-19.1
Cn1cc(C(=O)c2ccc(Cl)cc2)cc1-c1nc2ccccc2n1C	-47.9
O=C(c1ccc(S(=O)(=O)N2CCOCC2)cc1)N1CCc2ccccc2C1	-4.25
COc1ccccc1CN1CC(C(=O)N2CCCCO2)CCC1=O (stereo not shown)	-65.7
COc1ccc(C(=O)N2CCN(CCc3ccccn3)CC2)cc1.Cl	-77.3
COc1ccc(C(CNC(=O)c2oc3c(Cl)cccc3c2C)N2CCCC2)cc1 (stereo not shown)	-50.9
O=C(CSc1nnc(-c2ccco2)n1Cc1ccccc1)c1ccccc1	-18.4
CN1CCCC(C(O)(c2ccccc2)c2ccccc2)C1 (stereo not shown)	16.3
NC(=O)C(F)(F)C12OC3C4C5CC(C6C5C3C61)C42 (stereo not shown)	15.1
Cc1ccc(S(=O)(=O)NNC(=S)Nc2c(Cl)cccc2Cl)cc1	16.8
COC(=O)Cn1cnc2sc(C)c(S(=O)(=O)N3CCN(c4ccccc4OC)CC3)c2c1=O	-5.55
Cc1nnc2ccc(Oc3ccc(-c4ccccc4)cc3)nn12	-5.63
Cc1cc(C)n(-c2ccc(S(=O)(=O)N3CCOCC3)cc2[N+](=O)[O-])n1	-10.9
COc1ccc(NC(=O)Cn2nnc(C(=O)Nc3ccc(F)c(Cl)c3)c2N)cc1	25.9
CCOc1cc(CNCCCN2CCOCC2)cc(Cl)c1OCC(=O)NC(C)(C)C.Cl	5.38
Cn1cncc1COC(=O)c1ccc(Cl)cc1	5.21
Cc1cccc(-c2nc3c(c(SCC(=O)N(C)C)n2)CCCC3)c1	-21.5
CC(=O)N1CCC(O)(c2cccc(C(F)(F)F)c2)CC1	12.7

Structure (SMILES)	hERG current change (%, negative = inhibition) at 10uM [%]
COc1cccc2nc3cc(C)c(C)cc3nc12	-7.73
O=C(c1ccccc1)c1ccc2c(c1)OCCOCCOCCO2	-3.96
Cc1cccc(CCNCc2cc3cccc(C)c3[nH]c2=O)c1	-64.1
CC1CCCN(CCOCCOc2ccccc2-c2ccccc2)C1.O=C(O)C(=O)O (stereo not shown)	-72.9
CN(C)c1ccc(/C=N/NC(=O)C2CC2c2ccccc2)cc1 (stereo not shown)	-74.9
COCCN(Cc1cc2cc3c(cc2nc1Cl)OCO3)C(=O)Nc1ccccc1OC	16.3
Nc1c(C(=O)NC23CC4CC(CC(C4)C2)C3)sc2nc3c(c(C(F)(F)F)c12)CCC3	0.00528
C/C(=C\c1ccccc1)C(=O)NCCCn1ccnc1	-10.1
COc1ccc(-n2c(SCC(=O)NCc3cccs3)nnc2-c2ccoc2C)cc1	-78
COc1ccc(COC(=O)CCNC(=O)c2ccc(Cl)cc2)cc1	-32.5
CCN(CC)CCn1c2c(c(SCC(=O)Nc3ccc(F)c(F)c3)nc1=O)CCC2	-70.5
CC(CSc1nnnn1-c1ccccc1)Cn1c(N2CCCC2)nc2c1c(=O)[nH]c(=O)n2C (stereo not shown)	-45.1
Cc1[nH]c2ccccc2c1C(=O)C(=O)NC1CC(=O)N(c2ccc(F)cc2)C1 (stereo not shown)	-51.9
Cc1coc2cc3oc(=O)c(CCC(=O)N4CCC(C(=O)O)(c5ccccc5)CC4)c(C)c3cc12	0.933
COC(=O)CSc1nnc(SCc2ccc(Cl)cc2)s1	-0.477
CCOc1ccc(N(CC(=O)NC2CCCC2)C(=O)CCCC(=O)Nc2ccccn2)cc1	-10.8
Cl.Nc1ncnc2sc3c(c12)CCNC3	25.4
COc1ccc(C2NC(=O)c3ccccc3N2)cc1OC (stereo not shown)	13
CCOc1ccc(N(C)S(=O)(=O)c2ccc(-c3ccc(=O)[nH]n3)s2)cc1	-15.6
C=CCn1c(-c2ccc(Cl)cc2)c[nH]c1=S	19.4
O=C(CN1C2CCCC1CC(NC(=O)c1ccccc1)C2)Nc1ccccc1 (stereo not shown)	-50.7
CCN1CCN(c2c(S(=O)(=O)c3ccc(C)c(C)c3)cnc3ccc(F)cc23)CC1	-53.4
CCC(C)NCCCOc1cc(Cl)ccc1Cl.O=C(O)C(=O)O (stereo not shown)	-42.3

Structure (SMILES)	hERG current change (%, negative = inhibition) at 10uM [%]
COC(=O)c1ccc(CN(c2ccccn2)S(=O)(=O)c2ccccc2)cc1	14.1
COc1ccc2c(c1)c(=O)c(C(=O)c1ccccc1)cn2Cc1ccc(C)cc1	-75
O=C1CN(C(=O)CN2CCCC2)C(c2ccccc2)c2cc(Br)ccc2N1 (stereo not shown)	-46.6
COc1cccc(N2CC(C(=O)Oc3ccc4ccccc4c3)CC2=O)c1 (stereo not shown)	-7.91
CCc1ccc2oc(-c3ccc(OC)cc3)cc(=[NH+]c3c(C)n(C)n(-c4ccccc4)c3=O)c2c1.F[B-](F)(F)F	-71.7
COCCNC(=O)C1CC2Cn3c(nc4cc5ccccc5cc43)C2N1C (stereo not shown)	-3.93
CC(=O)N1CCN(c2ccc(NC(=O)c3ccc([N+](=O)[O-])o3)cc2Cl)CC1	-50
Cc1nc2ccc(NC(=O)CS(=O)(=O)c3ccc(F)cc3)cc2s1	-7.44
Cc1cc2nc3n(c2cc1C)CC1CC(C(=O)NCc2ccccc2)N(C)C31 (stereo not shown)	-31.4
Cc1ccc(OCC(=O)NCC(=O)Nc2ccc(F)cc2)c([N+](=O)[O-])n1	-40.3
CCOC(=O)CSc1nnc(CNc2ccc(Cl)cc2)n1-c1ccccc1	11.2
Clc1cncc(Cl)c1N/N=C/c1ccccc1	-1.37
O=C1CCCC2=C1C(Cc1ccccc1)C1=C(CCCC1=O)O2	-3.32
O=C(NCCN1CCOCC1)c1ccc(F)cc1	1.66
Cc1c(CNC(=O)C2CC2)c(-n2cccc2)n(Cc2ccccc2)c1C	27.1
O=C(Nc1cccc(C(F)(F)F)c1)c1cc(S(=O)(=O)N2CCCCC2)ccc1N1CCOCC1	-8.02
CCCCCCCCCC(=O)N[C@H](CN1CCOCC1)[C@H](O)c1ccccc1.Cl	-16.6
CN(C)S(=O)(=O)c1ccc(NC(=O)COC(=O)CC2CC3CCC2C3)cc1 (stereo not shown)	-9.56
Cc1ccc(C(=O)Nc2ccc(N3CCN(C(=O)c4cccs4)CC3)cc2)c(Cl)c1	-5.13
Cn1c(CCNC(=O)C(C)(C)C)nc2ccccc21	16.4
CCOC(=O)Cc1csc(NC(=S)NC(=O)c2ccc([N+](=O)[O-])cc2)n1	13.8
Cc1ccc(N(C)S(=O)(=O)c2csc(C(N)=O)c2)cc1C	-14.8
